# Bioassay records (PubChem)
# TDP1 cell CPT: growth inhibition of DT40 Tdp1-/-;hTDP1 cells with camptothecin (screen for TDP1 inhibitors); chicken DT40 Tdp1-/-;hTDP1 cells + 20 nM CPT, ATP luminescence, 48 h; Potency, µM (doses to about 46.2 µM), for the others: at the highest dose activity change, negative = growth inhibition, most hits filed as inhibitors; 420,000 compounds, 12% hits; note: potency is the fitted concentration of half-maximal effect; % is set by controls: 0 for no effect and ±100 for the full control effect; nearly all actives have a fitted effect of over 55% in size
#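 Chicken DT40 Tdp1-/- cells complemented with human TDP1, 400 cells/well, exposed to compounds plus 20 nM camptothecin for at least 48 h at 37 C; viability read as ATP content by CellTiter-Glo luminescence.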
# Chronic BCR inh: chronic active BCR signaling inhibition; ABC-DLBCL IkBa-CBG/CBR reporter, luminescence ratio, 4 h; Potency, µM (doses to about 46.1 µM), for the others: at the top dose activity change, negative = inhibition, usual class: inhibitors; 340,000 compounds, 0.05% hits; AID 493014; active = well fitted inhibition curve with a large enough effect in the signal ratio, with a control signal flat, not every such curve was filed as active; inconclusive = small, poorly fitted or top-dose-only effect, or effect the other way, or a change in a side signal; the % refers to the signal ratio;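 note: potency is the fitted concentration of half-maximal effect; plate controls were basal doxycycline-induced cells for no effect and cells given 10 µM MG132 for full effect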
#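 Cell line TMD8 (human ABC DLBCL), stably expressing tet-inducible CBG68-IkBa fusion and CBR; IMDM/0.5% FBS; cpd up to 46 uM; dox induction, 4 h, 37C/5% CO2; dual luminescence; green/red ratio; MG132 control.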
# SW480 rereplic: induces DNA re-replication in SW480 colon adenocarcinoma cells; 340,000 compounds, 1.8% hits; Potency, µM (series often up to 46.1 µM), for inactives: at the highest dose re-replication activation, usual class: activators; AID 624297; SW480 DNA re-replication, Hoechst DNA content imaging, 48 h; note: potency is the fitted concentration of half-maximal effect; % of control where 0% means no effect; nearly all actives have a fitted effect of over 55% in size
#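 Per well, 250 cells were exposed to pinned compound for 48 hr. Nuclear DNA was visualised with Hoechst (40 min, 37 C) and total object intensity recorded by fluorescence scanning.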
# TDP1 cell noCPT: qHTS for Inhibitors of human tyrosyl-DNA phosphodiesterase 1 (TDP1): qHTS in cells in absence of CPT | 420,000 compounds, 15% hits | Potency, µM (doses to about 46.2 µM), without a hit: top-dose activity change, negative = growth inhibition, actives largely listed as inhibitors | AID 686978, 2013 | DT40 Tdp1-/- hTDP1 cells, no CPT, ATP luminescence, 48 h; note: potency is the fitted concentration of half-maximal effect; % is set by controls: 0 for no effect and ±100 for the full control effect; nearly all actives have a fitted effect of over 55% in size
#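 Chicken DT40 Tdp1-/- cells complemented with human TDP1, screened without camptothecin (DMSO vehicle only), 400 cells/well. Compounds pin-transferred, cells incubated at 37 °C for at least 48 hr. Growth read as ATP-dependent luminescence (CellTiter-Glo, 30 min at RT).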
# MCF10A rerep: induces DNA re-replication in MCF 10a normal breast cells; 350,000 compounds, 2.9% hits; Potency, µM (series often up to 46.1 µM), for inactives: at the top dose activity, positive = re-replication, usual class: activators; MCF 10A DNA re-replication, Hoechst nuclear intensity, 48 h; note: potency is the fitted concentration of half-maximal effect; % of control where 0% means no effect; nearly all actives have a fitted effect of over 50% in size
# IL-1B inflam inh: inflammasome signaling inhibition, IL-1 beta readout. THP-1 LPS/ATP IL-1B secretion, AlphaLISA, 16 h; stronger effect = lower value. activity change, % at 57.5 µM. 360,000 compounds, 4.7% hits. AID 743279; in the data active = activity change below about -50%; inconclusive = mostly about -30% to -49%; note: % is set by controls: 0 for no effect and ±100 for the full control effect
#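 Secreted IL-1B measured by AlphaLISA bead assay after 16 h compound exposure of THP-1 cells; compounds (final up to 57.5 uM) added 1 h before LPS (250 ng/mL) and ATP (1.25 mM) stimulation; lower signal means less secretion.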
# Active calls of the source: *; ? = inconclusive; . = not tested or not shown; [ ] = another dose, or the depositor's remark. An excerpt weighted towards active compounds, which were near 19% of everything screened. Unless noted, calls come from the whole dose curve; as a rule, active = well fitted curve in the direction sought with a large enough effect; inconclusive = small, poorly fitted or top-dose-only effect, or another doubt; inactive = no such curve, though single readings can be large; an effect the other way counts as inactive or inconclusive.
SMILES,TDP1 cell CPT,Chronic BCR inh,SW480 rereplic,TDP1 cell noCPT,MCF10A rerep,IL-1B inflam inh
Cc1cc(/C=C2\C(=O)NC(=O)N(c3ccc(Cl)cc3)C2=O)c(C)n1-c1sc2c(c1C#N)CCCC2,?,-6%,7%,?,25%,-26
O=C(CN1CCN(S(=O)(=O)c2cc(Br)ccc2Br)CC1)NCc1ccccc1Cl,?,.,11%,?,12%,-18
Cn1c(O)c(C(=O)c2ccccc2F)c(=O)n(C)c1=O,-7%,3%,-17%,7%,0%,-7
O=c1c2ccccc2nc(-c2ccccc2)n1-c1ccncc1,?,?,-14%,-6%,19%,-11
Cc1nc(C)c(C(=O)NN=Cc2ccc(N(CCCl)CCCl)cc2)s1,?,.,?,12µM*,?,0
Cn1c(=O)oc2cc(NC(=O)CCl)ccc21,13µM*,-12%,?,23µM*,17%,-80*
CCCNC(=O)c1c(N)n(Cc2ccco2)c2nc3ccccc3nc12,23µM*,?,?,?,2.1µM*,-89*
Cc1cc(C(=O)OCC(=O)Nc2cccc(F)c2)c(C)n1C1CC1,?,?,1%,-1%,4%,-17
O=C(Nc1ccc2nc(SCC(=O)N3CCOCC3)sc2c1)c1ccc(Cl)cc1,?,.,.,7.3µM*,.,.
CCCCCN1C(=O)c2ccccc2[C@@]2(C(=O)OCC)Cc3cc(Cl)ccc3[C@@H]12,?,.,.,?,.,-50*
CCOC(=O)c1c(C=O)c2ccccc2n1Cc1ccccc1,-2%,10%,?,3%,?,45
CCc1cccc(NC(=O)Cn2c(=O)oc3cc(S(=O)(=O)N4CCOCC4)ccc32)c1,23µM*,1%,-2%,15µM*,?,4
COCCO[C@H]1CC[C@@]2(C)C(=CCC3C2CC[C@@]2(C)C3CC[C@]2(C)O)C1 (some centres not stated),?,0%,?,12µM*,?,-72*
CCCNC1=C(C)C(=O)C2=C(C1=O)C(COC(N)=O)[C@]1(OC)C3NC3CN21 (some centres not stated),?,?,6%,0.26µM*,-29%,-18
CC(=O)OC1(c2ccccc2)CCN(C2CCCCC2)CC1C (configuration not stated),0%,-5%,-3%,?,18%,4
C=C(C=O)C[C@@H]1C[C@H](O)C2OC3C[C@]4(C)OC5/C=C\CC6OC7C(CC=CCC6OC5CCCC4OC3CC2O1)OC1CC2OC3CC(=O)OC3C[C@@H](C)C[C@@]2(C)OC1C[C@@H]7C (some centres not stated),0.65µM*,7%,36%[9.22 µM],0.58µM*,0.73µM*,-102*
CSCCC(c1nnnn1C1CCCC1)N1CCC(n2c(=O)[nH]c3ccccc32)CC1 (configuration not stated),?,.,.,23µM*,.,-10
Cc1ccc(O)c(C(CCN(C(C)C)C(C)C)c2ccccc2)c1 (configuration not stated),-10%,.,.,-17%,.,.
NCCc1cccc(O)c1,-8%,.,.,-12%,.,.
Cc1c(C(=O)NCCSCc2ccc(Cl)cc2Cl)cccc1[N+](=O)[O-],?,?,20%,?,?,-58*
CN1CC2CN(Cc3ccccc3)S(=O)(=O)C2C1 (configuration not stated),-9%,.,.,3%,.,2
CNC(=O)Oc1ccc(N(C)C)cc1C(C)C,-1%,0%,19%,-12%,2%,0
CC(C)c1c(C(=O)N/N=C/c2cccc(OCc3ccccc3)c2)nnn1-c1nonc1N,3%,?,-17%,-26%,16µM*,-84*
O=C(Nc1ccc(Cl)c(C(F)(F)F)c1)c1ccc2c(c1)CCN2S(=O)(=O)c1ccccc1,9.2µM*,.,.,9.2µM*,.,.
O=[N+]([O-])c1ccc(O)c([N+](=O)[O-])c1,?,.,-87%,?,1%,43
SMILES,TDP1 cell CPT,Chronic BCR inh,SW480 rereplic,TDP1 cell noCPT,MCF10A rerep,IL-1B inflam inh
O=[N+]([O-])c1ccc(N2CCNCC2)c(Cl)c1,-28%,0%,-4%,?,7.3µM*,-14
CC1CCC[C@H](O)CCCCCc2cc(O)cc(O)c2C(=O)O1 (some centres not stated),-22%,?,-39%,?,1%,-8
C=C1C(=O)O[C@H]2C[C@@H](C)[C@@H]3C=CC(=O)[C@@]3(C)C[C@H]12,1µM*,?,?,0.65µM*,2.9µM*,-111*
CCOC(=O)[C@]12Cc3ccccc3[C@H]1N(C(C)C)C(=O)c1ccccc12,?,.,.,23µM*,.,-116*
Cc1ccc2c(c1)Oc1ccccc1N=C2,-19%,.,.,?,.,12
CCN(CCO)c1ccc(N=Cc2c(O)n(C)c(=S)[nH]c2=O)cc1,12µM*,8%,?,10µM*,?,8
CC1CCN(C(CC(=O)c2ccccc2)C(=O)c2ccccc2)CC1 (configuration not stated),2.6µM*,.,6.5µM*,2.1µM*,3.7µM*,-67*
Cc1ccc(-n2ncc(C(=O)N3CCN(c4ccc(Cl)cc4)CC3)c2C2CCN(C(=O)OC(C)(C)C)CC2)c(C)c1,?,.,.,12µM*,.,.
CC1=CC2OC3CC4OC(=O)C=CC=CC(=O)OCCC(C)C(O)C(=O)OCC2(CC1)C4(C)C31CO1 (configuration not stated),0.023µM*,.,?,0.16µM*,12%,-103*
O=c1[nH]c2ccccc2n1C1CCN(C(CCc2ccccc2)c2nnnn2Cc2ccccc2)CC1 (configuration not stated),2.3µM*,.,.,2.6µM*,.,-93*
COC(=O)C1(C(=O)OC)C[C@H](c2ccc(OC)cc2)N(Cc2ccccc2OC)[C@@H]1c1ccccc1,?,.,.,?,.,-21
OC(CCNCCc1c[nH]c2ccccc12)C(F)(F)F (configuration not stated),9%,-9%,19%,-18%,-9%,10
